Reference: PubChem BioAssay AID1117361 (Southern Research Institute, 2015)
The campaign covered roughly 3,600 compounds. About 900 (25%) were called active. No rule for the calls is given here. A selection follows. Measured potencies and affinities stand elsewhere.

target: Protein Tat (Human immunodeficiency virus type 1 group M subtype B (isolate HXB2)) (UniProt P04608); test: HIV-1 Tat–TAR interaction blockers – biochemical, fluorescence polarization, FAM-labeled TAR RNA, counter-screen for Vif-APOBEC3G degradation inhibitor project, dose response (AID 1117361); conditions: Tat-TAR RNA binding; series mostly up to 100 µM

SMILES	outcome
Cc1ccccc1N1CCN(Cc2c[nH]c3ccccc23)CC1	inactive [at 50 µM]
CSc1ccc(/C=N/n2c(C3CCCCC3)n[nH]c2=S)cc1	inactive
Cc1nc(C)c(C(=O)Nc2nc3c(C)cccc3s2)o1	inactive
Clc1ccc(Sc2cc(N3CCOCC3)nc(-c3ccccc3)n2)cc1	inactive
O=C(NC1=NCCS1)C1CC2CCC1C2 (stereo unspecified)	inactive
NC(=O)COC(=O)c1ccc(Oc2ccccc2)cc1	inactive
CCOc1ccc2nc(NC(=O)CCn3cccc3)sc2c1	inactive
COc1ccc(OC)c(S(=O)(=O)N2CCN(C)CC2)c1	inactive
CCOC(=O)N1CCN(C(=O)c2cc3c(s2)-c2ccccc2OC3)CC1	inactive
O=C1N(c2ccccc2)C2CS(=O)(=O)CC2N1c1ccc(Cl)c(Cl)c1 (stereo unspecified)	inactive
COc1cccc(OC)c1C(=O)n1nc(C)cc1C	inactive
Cc1cc(S(=O)(=O)n2ccnc2)c(Cl)cc1Cl	inactive
O=C(Cc1ccccn1)c1ccncc1	inactive
O=C(N/N=C/c1cccnc1)c1cc(O)c(O)c(O)c1	inactive
Cc1ccc(N=Nc2ccc(O)c(/C=N\NC(=O)c3ccc(N)cc3)c2)cc1C	inactive
CCC(Sc1nc(N)c(NC(=O)c2ccc(OC)c(OC)c2)c(=O)[nH]1)C(=O)OC (stereo unspecified)	inactive
S=C(Nc1ccc(Oc2ccccc2)cc1)NC1CCCCC1	inactive
CCCCCCc1nc2c(=O)[nH]c3ccccc3c2o1	inactive
CCOC(=O)COn1c(=O)c(-c2ccc(Cl)cc2)[n+]([O-])c2ccccc21	inactive

SMILES	outcome
COc1ccccc1OCC(=O)NCC1CCCN(Cc2cnn(C(C)C)c2)C1 (stereo unspecified)	inactive
CCC(C)c1c(O)nc(SCC(=O)N2CCOCC2)[nH]c1=O (stereo unspecified)	inactive
CC1(C)CCC(=O)c2ccccc21	inactive
O=C(Oc1ccccc1)c1cccc2cccnc12	inactive
CC(C)Cn1c(CCC(=O)O)ccc1-c1cccs1	inactive
O=C(O)CCC(=O)N(Cc1cccs1)Cc1cccs1	inactive
CCc1ccc(-c2nc(SCC(=O)NC3CCS(=O)(=O)C3)n[nH]2)cc1 (stereo unspecified)	inactive
O=C(CNC(=O)Cn1cnc2sc3c(c2c1=O)CCCC3)NCc1ccccn1	inactive
Cc1cc(NC(=O)c2cncc(Br)c2)no1	inactive
O=C1c2ccccc2C(=O)N1OCCOCCOCCBr	inactive
O=C1CCC(CCC(=O)N2CCCC(C(=O)c3ccc4c5c(cccc35)CC4)C2)=NN1 (stereo unspecified)	inactive
Cc1ccc(OCc2ccc(C(=O)NN)o2)cc1C	inactive
CN(C)C(=O)c1ccc(COc2ccccc2Br)o1	inactive
CCOC(=O)c1cc2c(c(CCO)n1)[C@H](CCO)N(S(=O)(=O)C(C)(C)C)C2	inactive
COc1ccc(-n2c(Cc3cccn3C)nnc2SCC(=O)Nc2ccccc2)cc1	inactive
O=C(CSc1nnc(-c2cccnc2)n1C1CCCCC1)NC1CCCCC1	inactive
Cc1ccc(-n2c(SCC(=O)NCC3CCCO3)nc3c(c2=O)SCC3)cc1 (stereo unspecified)	inactive
O=C(Cc1cc(=O)[nH]c(=O)[nH]1)NCC1CCCO1 (stereo unspecified)	inactive
COc1ccc(OC)c(NC(=O)CSc2nnc(CCCO)n2-c2ccccc2)c1	inactive

SMILES	outcome
Cc1cccc(-n2c(N)cc(=O)nc2SCC(=O)NC2CCCCC2)c1	inactive
N#Cc1ccccc1S(=O)(=O)N1CCN(C(=O)CN2CCCC2c2cccs2)CC1 (stereo unspecified)	inactive
COc1ccc(C(C)NC(=O)C2C(=O)NC3(C)CC2c2ccccc2O3)cc1 (stereo unspecified)	inactive
O=C(O/N=C\c1ccc(N2CCCCC2)c([N+](=O)[O-])c1)c1c(F)cccc1F	inactive
Nc1nc2n(n1)C(c1c(F)cccc1Cl)CC(c1ccc(F)cc1)N2 (stereo unspecified)	inactive
CCOC(=O)Cn1c(=O)c2c(nc3n2CCN3Cc2ccccc2)n(C)c1=O	inactive
O=C(Nc1ccccc1)c1ccc(S(=O)(=O)N(CCO)CCO)cc1	inactive
COc1ccccc1NC(=O)C12CC3CC(C1)CC(c1ccc(C)cc1)(C3)C2	inactive
COc1ccc(N=c2scc(-c3ccc(OC)cc3)n2CCO)cc1	inactive
O=C(c1ccccc1Br)N1CCN(c2ccccc2)CC1	inactive
COc1cc(OC)cc(C(=O)NNC(=O)c2ccccc2Br)c1	inactive
CC1=CC(C)(C)n2c(O)c(N=NC(N)=S)c3c(C)c(C)cc1c32	inactive
COc1ccccc1Oc1coc2cc(OC(=O)N3CCOCC3)ccc2c1=O	inactive
O=C(O)c1ccc(Sc2nnnn2-c2ccccc2)c([N+](=O)[O-])c1	inactive
CCCCN(C)C(=O)c1cn(CC)c2ccc(S(=O)(=O)N(C)C)cc2c1=O	inactive
O=C(CCCc1c[nH]c2ccccc12)N1CCOCC1	inactive
O=C(O)c1ccc(NS(=O)(=O)c2cccc(C(=O)Nc3ccc([N+](=O)[O-])cc3)c2)cc1	inactive
COc1ccccc1C(=O)Nc1ccc(S(=O)(=O)Nc2cc(C)nc(C)n2)cc1	inactive
